RPL19A TOR yeast: yeast TOR pathway RPL19A-GFP modulation; percent response vs DMSO, % at 10 µM; AID 2025; S. cerevisiae RPL19A-GFP strain, flow cytometry, 3 h; active compounds read low; hit rate 0.3% among 330,000;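 active means percent response vs DMSO below 50%; inconclusive means fewer than 70 events counted for the yeast strain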;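 further: median channel GFP fluorescence of the barcoded RPL19A-GFP strain; ratio of sample median GFP to plate DMSO average so 100% = DMSO; lower means less RPL19A-GFP as with rapamycin TOR inhibition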
CIT2 TOR yeast: modulators of TOR pathway CIT2-GFP in S. cerevisiae; hit rate 0.065% among 320,000; AID 2029; GFP response vs DMSO, % at 10 µM; S. cerevisiae CIT2-GFP strain, flow cytometry, 3 h; 100 means same as DMSO wells;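 active means GFP response relative to DMSO above a set limit, near the screen mean plus 3 SD, cut at about 150% in these data; inconclusive means Fewer than 70 cells measured for a yeast strain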;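 further: ratio of well median GFP fluorescence to mean of DMSO wells on the plate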
LAP4-GFP MLPCN: modulators of TOR pathway LAP4-GFP in S. cerevisiae. hit rate 0.34% among 320,000. GFP response vs DMSO, % at 10 µM. AID 2023. S. cerevisiae LAP4-GFP multiplex, flow cytometry GFP, 3 h; median GFP as percent of DMSO wells;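 active means GFP response vs DMSO above a set limit, about the screen mean plus 3 SD, cut at about 150% in these data; inconclusive means under 70 cell events counted for the yeast strain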
AGP1-GFP MLPCN: modulators of TOR pathway AGP1-GFP in S. cerevisiae; hit rate 0.02% among 320,000; AID 2066; S. cerevisiae AGP1-GFP multiplex flow cytometry, 3 h; GFP as percent of DMSO wells; GFP response vs DMSO, % at 10 µM;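 active means GFP response relative to DMSO above a set limit, near screen average plus 3 SD, cut at about 150% in these data; inconclusive means fewer than 70 cells counted for the yeast strain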;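 further: median GFP channel fluorescence of the gated AGP1 strain per well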
MEP2 TOR yeast: alters MEP2-GFP fluorescence in TOR pathway yeast screen; S. cerevisiae MEP2-GFP strain, flow cytometry GFP, 3 h; 100% = DMSO control level; GFP response vs DMSO, % at 10 µM; hit rate 0.51% among 330,000; AID 2016;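 active means GFP response versus DMSO above a set limit, roughly screen mean plus 3 SD, cut at about 180% in these data; inconclusive means fewer than 70 cells counted for a yeast strain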;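 further: median GFP fluorescence of the barcode-gated MEP2-GFP cells per well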
LAP4 cherry2: yeast LAP4-GFP modulation, second cherry pick; hit rate 20% among 590; GFP response vs DMSO, % at 10 µM; AID 2621; shares compounds with LAP4-GFP MLPCN; S. cerevisiae LAP4-GFP strain, flow cytometry GFP, 3 h;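 active means GFP signal as percent of the solvent control above about 150%, meaning raised reporter expression, limit read from the data; inconclusive means fewer than 70 cells counted in the well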;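 further: ratio of well median GFP fluorescence to plate DMSO mean so 100% = DMSO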
MEP2-GFP pick2: reconfirmed MEP2-GFP TOR pathway modulator in yeast | shares compounds with LAP4-GFP MLPCN | S. cerevisiae MEP2-GFP strain, flow cytometry GFP, 3 h | GFP response vs DMSO, % at 10 µM | hit rate 10% among 590 | AID 2622;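 active means GFP signal above 150% of the solvent control wells, that is a rise of more than half; inconclusive means fewer than 70 yeast cells counted in the well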;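 further: median channel GFP fluorescence of all gated yeast cells per well; ratio of median GFP to plate DMSO average so 100% = DMSO level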
RPL19A-GFP pick2: second confirmation of modulators of TOR reporter RPL19A-GFP in yeast | GFP response vs DMSO, % at 10 µM | S. cerevisiae RPL19A-GFP strain, flow cytometry GFP, 3 h; active compounds read low; 100% means same as DMSO wells | hit rate 3% among 590 | shares compounds with LAP4-GFP MLPCN;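 active means under 65% GFP response relative to DMSO; inconclusive means yeast strain with under 70 measured events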;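 further: median GFP channel fluorescence per well over the all cells gate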
CIT2 GFP CP2: yeast CIT2-GFP TOR reporter modulation, second cherry pick | S. cerevisiae CIT2-GFP strain, flow cytometry GFP, 3 h; DMSO control wells read 100% | GFP response vs DMSO, % at 10 µM | hit rate 8% among 590 | shares compounds with LAP4-GFP MLPCN;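 active means GFP response vs DMSO above about 150%, limit read from the data; inconclusive means fewer than 70 events counted for a yeast strain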;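 further: median green fluorescence per well over all gated yeast cells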
AGP1-GFP pick2: reconfirmed modulator of AGP1-GFP TOR reporter in yeast | shares compounds with LAP4-GFP MLPCN | AID 2643 | 590 tested, under 10 active | percent response vs DMSO, % at 10 µM | S. cerevisiae AGP1-GFP strain, flow cytometry GFP, 3 h;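 active means over 150 percent of DMSO response; inconclusive means yeast strain measured with under 70 events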;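 further: median GFP channel fluorescence over all cells without mother daughter split; sample median GFP divided by mean DMSO control so 100% equals DMSO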
Yeast autofluor: yeast s288c autofluorescence artifact, counter-screen | AID 2757 | 610 tested, under 10 active | S. cerevisiae s288c, 520 nm autofluorescence, flow cytometry, 3 h; active compounds read high; zero means same as solvent-only cells | shares compounds with LAP4-GFP MLPCN | fluorescence change (kMESF span) at 33 µM;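 active means fluorescence span over the dose series, or activity score, above about 33, limit read from the data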
* marks the source's active call; other numbers are inactive results; ? = inconclusive; [ ] = dose if it differs, or a comment. A selection: hits, their analogues and other compounds. The true share with any hit is near 0.93%.

SMILES | RPL19A TOR yeast | CIT2 TOR yeast | LAP4-GFP MLPCN | AGP1-GFP MLPCN | MEP2 TOR yeast | others
CCN1/C(=C/c2ccc3cc(C)ccc3[n+]2CC)Sc2ccc3sccc3c21 | 90.0 | 366.2* | 299.5* | 123.6 | 588.5* | Yeast autofluor=8.77
CCOC(=O)c1c(N2C(=O)C3C4C=CC(O4)C3C2=O)sc2c1CCCC2 (configuration not stated) | 98.5 | 92.3 | 173.3* | 113.1 | 96.7
O=c1n(Cc2ccccc2)nc2n1-c1ccccc1SC2 | 99.6 | 92.3 | 118.5 | 109.2 | 97.5
COc1ccc(OCc2nnc(SCC(=O)NC3CC4CCC3C4)o2)cc1 (configuration not stated) | 98.2 | 93.2 | 83.1 | 89.5 | 100.8
CCN(Cc1ccncc1)Cc1cn[nH]c1-c1ccc(OC)cc1F | 94.7 | 101.7 | 99.4 | 98.6 | 101.8
O=C(c1ccc([N+](=O)[O-])s1)N1CCN(c2ccccn2)CC1 | 105.2 | 101.6 | 103.9 | 110.0 | 105.0
CC(C)c1ccc(/C=C2\SC(=O)N(CC(=O)NCCCn3ccnc3)C2=O)cc1 | 100.1 | 97.0 | 95.9 | 98.8 | 101.8
Cc1ccc(NC(=O)COC(=O)COc2cccc3c2OC(C)(C)C3)cc1C | 106.7 | 157.5*[may fluoresce green] | 166.7*[may fluoresce green] | 91.4 | 212.2*[may fluoresce green] | LAP4 cherry2=98.1;MEP2-GFP pick2=99.8;RPL19A-GFP pick2=102.5;CIT2 GFP CP2=98.4;AGP1-GFP pick2=100.8
O=C(Oc1ccc(Cl)c2cccnc12)c1cccc([N+](=O)[O-])c1 | 92.8 | 85.0 | 96.2 | 88.0 | 91.3
CCC(=O)Nc1cccc(NC(=O)c2ccccc2Br)c1 | 107.6 | 105.5 | 99.0 | 108.2 | 107.9
N/C(Cc1ccc(Cl)cc1Cl)=N\OC(=O)c1cccs1 | 77.0 | 130.2 | 217.2* | 46.7 | 110.9 | LAP4 cherry2=197.4*;MEP2-GFP pick2=158.9*;RPL19A-GFP pick2=83.9;CIT2 GFP CP2=186.3*;AGP1-GFP pick2=74.8;Yeast autofluor=1.42
O=C1c2cccc3c([N+](=O)[O-])ccc(c23)C(=O)N1O | 147.8 | 273.8* | 227.9* | 115.8 | 350.2* | Yeast autofluor=20.1
COc1ccc(CCn2c(=N)c(C(=O)NCC3CCCO3)cc3c(=O)n4cccc(C)c4nc32)cc1 (configuration not stated) | 98.0 | 99.9 | 93.4 | 101.2 | 103.9
Cc1ccc(NC(=O)c2nc(S(=O)(=O)Cc3ccccc3)ncc2Cl)cc1 | 95.2 | 74.3 | 151.9* | 92.4 | 86.5 | Yeast autofluor=-0.3
O=C(COC(=O)c1ccccc1C(=O)OCC(=O)NCCc1c[nH]c2ccccc12)NCCc1c[nH]c2ccccc12 | 97.1 | 131.3 | 154.6* | 95.9 | 95.5 | LAP4 cherry2=102.2;MEP2-GFP pick2=97.8;RPL19A-GFP pick2=97.2;CIT2 GFP CP2=101.5;AGP1-GFP pick2=98.6
Cc1nc2ccccc2c(=O)n1NC(=O)c1cccc([N+](=O)[O-])c1 | 104.2 | 102.3 | 106.9 | 102.5 | 100.1
Cc1cc(C)cc(NC(=O)COC(=O)COc2cccc3c2OC(C)(C)C3)c1 | 101.2 | 101.6 | 113.6 | 115.0 | 105.0
O=C(Nc1ccc(N2CCOCC2)cc1)C1CCN(S(=O)(=O)c2ccc3c(c2)OCCO3)CC1 | 123.4 | 231.0*[may fluoresce green] | 254.2*[may fluoresce green] | 124.2 | 340.5*[may fluoresce green] | LAP4 cherry2=106.7;MEP2-GFP pick2=103.2;RPL19A-GFP pick2=101.7;CIT2 GFP CP2=98.4;AGP1-GFP pick2=100.6;Yeast autofluor=0.1
CC(C)(C)NC(=O)[C@@H]1C[C@@H]2CCCC[C@@H]2CN1C[C@@H](O)[C@H](Cc1ccccc1)NC(=O)[C@H](CC(N)=O)NC(=O)c1ccc2ccccc2n1 | 100.2 | 79.1 | 95.9 | 81.8 | 96.1 | LAP4 cherry2=107.2;MEP2-GFP pick2=113.5;RPL19A-GFP pick2=95.9;CIT2 GFP CP2=112.6;AGP1-GFP pick2=100.7
CC(=O)n1cc(C(C[N+](=O)[O-])SCCN)c2ccccc21 (configuration not stated) | 93.0 | 76.3 | 226.5* | 78.2 | 86.8 | LAP4 cherry2=183.4*;MEP2-GFP pick2=164.2*;RPL19A-GFP pick2=97.6;CIT2 GFP CP2=126.5;AGP1-GFP pick2=103.8;Yeast autofluor=1.51
Cc1ccc(F)cc1NC(=O)C1C2CCC(O2)C1C(=O)O (configuration not stated) | 107.8 | 108.7 | 97.8 | 103.1 | 111.3
CC(=O)c1cccc(NC(=O)CC(C)n2ccnc2)c1 (configuration not stated) | 101.8 | 98.9 | 102.1 | 102.5 | 103.5
CN(C)c1ccc(/C=C2\SC(=O)N(CC(O)Cn3c4ccccc4c4ccccc43)C2=O)cc1 (configuration not stated) | 108.0 | 119.4 | 108.2 | 111.2 | 123.1
O=C(NCCN1CCCC1)c1ccc(Cn2c(=S)[nH]c3cc4c(cc3c2=O)OCO4)cc1 | 82.6 | 86.8 | 152.7* | 110.5 | 103.7 | LAP4 cherry2=101.2;MEP2-GFP pick2=94.3;RPL19A-GFP pick2=99.1;CIT2 GFP CP2=105.7;AGP1-GFP pick2=97.1
Cc1cccc(Oc2nc3ccccn3c(=O)c2/C=C(\C#N)C(=O)NC2CCS(=O)(=O)C2)c1C (configuration not stated) | 105.3 | 110.8 | 101.6 | 101.3 | 105.3
SMILES | RPL19A TOR yeast | CIT2 TOR yeast | LAP4-GFP MLPCN | AGP1-GFP MLPCN | MEP2 TOR yeast | others
COc1ccc(C(=O)c2no[n+]([O-])c2C(=O)c2ccc(OC)cc2)cc1 | 85.8 | 57.0 | 156.3* | 88.6 | 86.1
N=C1/C(=C\c2coc3ccccc3c2=O)C(=O)N=C2SC(c3ccncc3)=NN12 | 64.0 | 94.7 | 120.1 | 65.7 | 100.4 | LAP4 cherry2=139.3;MEP2-GFP pick2=108.3;RPL19A-GFP pick2=83.3;CIT2 GFP CP2=162.7*;AGP1-GFP pick2=82.3;Yeast autofluor=18.2
O=C1c2cccc3c([N+](=O)[O-])ccc(c23)C(=O)N1c1ccccn1 | 115.3 | 191.4* | 193.0* | 82.8 | 301.2* | LAP4 cherry2=193.3*;MEP2-GFP pick2=324.5*;RPL19A-GFP pick2=121.7;CIT2 GFP CP2=195.6*;AGP1-GFP pick2=114.2;Yeast autofluor=13.1
O=C(COC(=O)C1COc2ccccc2O1)Nc1ccccc1OC(F)F (configuration not stated) | 106.8 | 100.5 | 102.6 | 104.0 | 99.7
CN(C)c1ccc(/C=C2/SC(=O)N(CCN=C3NS(=O)(=O)c4ccccc43)C2=O)cc1 | 56.6 | ? | 88.3 | ? | 177.6*[may fluoresce violet]
CCOC(=O)c1c(O)c2cccc3c2n(c1=O)CC3 | 31.6*[may fluoresce violet] | ? | 76.7 | ? | 346.7*[may fluoresce violet]
O=C(c1cc(COc2ccc3c(c2)CCCC3)on1)N1CCCC1 | 101.2 | 96.5 | 100.1 | 95.0 | 103.0
O=C(CC1OC(=O)c2ccccc21)Nc1cc(S(=O)(=O)N2CCOCC2)ccc1OCC(F)(F)F (configuration not stated) | 101.0 | 99.3 | 115.5 | 106.0 | 101.0
COc1cc(CC2COC(c3ccc(O)c(OC)c3)C2COC(C)=O)ccc1O (configuration not stated) | 99.6 | 98.9 | 105.7 | 104.8 | 115.9
Cc1ccc(CSc2cc(C)[nH]c(=O)n2)cc1 | 96.7 | 101.2 | 100.8 | 101.0 | 111.2
